Results on 21 compounds are retold here after PubChem BioAssay (Tox21).

Test [1] is described as follows: qHTS assay to identify small molecule antagonists of the glucocorticoid receptor (GR) signaling pathway - cell viability counter screen (AID 720693). Note: nearly all actives have a fitted effect of over 55% in size. Note: potency is the fitted concentration of half-maximal effect. On the technique in general: Quantitative high-throughput screening tests each substance at several concentrations.
The nature of test [2]: qHTS assay for identifying genotoxic compounds that show differential cytotoxicity against isogenic chicken DT40 cell lines with known DNA damage response pathways - wild type cell line (AID 743012). Note: nearly all actives have a fitted effect of over 60% in size. Note: potency is the fitted concentration of half-maximal effect. An outline of the steps: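 Parental DNA repair-proficient DT40 cells, 300 per well, were pre-incubated ~0.5 h at 37 C/5% CO2, pin-dosed with compounds in DMSO, then incubated 40 h. Viability was read as CellTiter-Glo luminescence after 30 min at room temperature.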

Test [3] can be described thus: qHTS assay for identifying genotoxic compounds that show differential cytotoxicity against isogenic chicken DT40 cell lines with known DNA damage response pathways - Rad54/Ku70 mutant cell line (AID 743015). Note: nearly all actives have a fitted effect of over 60% in size. Note: potency is the fitted concentration of half-maximal effect.
Test [4] can be described thus: qHTS assay to identify small molecule antagonists of the androgen receptor (AR) signaling pathway using the MDA cell line - cell viability counter screen (AID 743041; note: nearly all actives have a fitted effect of over 45% in size; note: potency is the fitted concentration of half-maximal effect). An outline of the steps: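 MDA-kb2 AR-luc cells (MMTV-luciferase, AR/GR responsive) treated with compounds plus R1881 agonist for 16 h at 37C. CellTiter-Fluor added at 15.5 h; fluorescence read after 30 min in the same wells.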

A short description of test [5]: qHTS assay to identify small molecule antagonists of the androgen receptor (AR) signaling pathway - cell viability counter screen (AID 743033; note: nearly all actives have a fitted effect of over 45% in size).
Test [6] in a line: qHTS assay for identifying genotoxic compounds that show differential cytotoxicity against isogenic chicken DT40 cell lines with known DNA damage response pathways - Rev3 mutant cell line (AID 743014). Note: nearly all actives have a fitted effect of over 55% in size. Note: potency is the fitted concentration of half-maximal effect.
Test [7] has as its target Androgen receptor (Homo sapiens) (UniProt P10275). The test can be described thus: qHTS assay to identify small molecule antagonists of the androgen receptor (AR) signaling pathway (AID 743035; active = well fitted inhibition curve with a large enough effect in the signal ratio in the repeat runs, not every such curve was filed as active; the % refers to the signal ratio; note: potency is the fitted concentration of half-maximal effect). An outline of the steps: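 HEK293 cells stably carrying a UAS-driven beta-lactamase reporter (AR-UAS-bla GripTite) were plated for 4 h at 37C, then given compound and the agonist R1881 and incubated 16 h. Reporter activity was read by LiveBLAzer B/G FRET fluorescence after 2 h at room temperature.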

Test [8] has the same target. Description: qHTS assay to identify small molecule agonists of the androgen receptor (AR) signaling pathway using the MDA cell line (AID 743040; note: nearly all actives have a fitted effect of over 20% in size; note: potency is the fitted concentration of half-maximal effect). Summed up: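 MDA-kb2 breast carcinoma cells carrying MMTV-luciferase (responsive to AR and GR), plated 5 h then treated 16 h with compounds at 37C, 0% CO2. Read-out was ONE-Glo luminescence after 30 min at room temperature.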

The target is the same in test [9]. The test can be described thus: qHTS assay to identify small molecule antagonists of the androgen receptor (AR) signaling pathway using the MDA cell line (AID 743042; note: nearly all actives have a fitted effect of over 55% in size). An outline of the steps: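 MDA-kb2 breast carcinoma cells carrying MMTV-luciferase (AR/GR responsive) were co-treated with compounds and the agonist R1881 for 16 h at 37C. Inhibition read as ONE-Glo luminescence; CellTiter-Fluor fluorescence measured in parallel for cytotoxicity.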

For test [10] the target is unchanged. Description: qHTS assay to identify small molecule agonists of the androgen receptor (AR) signaling pathway (AID 743036; active = well fitted activation curve with a large enough effect in the signal ratio in the repeat runs, with a control signal flat, not every such curve was filed as active; the % refers to the signal ratio; note: potency is the fitted concentration of half-maximal effect). An outline of the steps: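 Quantitative HTS of the Tox21 10K library in HEK293 cells bearing a stably integrated UAS-controlled beta-lactamase reporter. Compound exposure lasted 16 h at 37C. Reporter activity was detected by FRET substrate fluorescence after 2 h at room temperature.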

Several values for one entry are separate records, joined by “and”; a condition that tells them apart may be missing. Identical values can stand only once. Records with an inconclusive call do not appear. Activity calls are given as the source filed them. Unless noted, calls come from the whole dose curve; as a rule, active = well fitted curve in the direction sought with a large enough effect in the repeat runs; inconclusive = weak or mixed curves; inactive = no such curve, though single readings can be large; an effect the other way counts as inactive or inconclusive. Positions of bridges follow the written chain, without caps; N, C: chain ends. Non-standard residues stand in square brackets, D forms with d. Residues, ends and D or L forms follow the SMILES beside them. *: point of attachment. X2 = CC[C@H](C)CCCCC(=O)*; Dab = NCC[C@H](N)C(=O)O

Androgen receptor (Homo sapiens), sequence (P10275 whole entry, looked up): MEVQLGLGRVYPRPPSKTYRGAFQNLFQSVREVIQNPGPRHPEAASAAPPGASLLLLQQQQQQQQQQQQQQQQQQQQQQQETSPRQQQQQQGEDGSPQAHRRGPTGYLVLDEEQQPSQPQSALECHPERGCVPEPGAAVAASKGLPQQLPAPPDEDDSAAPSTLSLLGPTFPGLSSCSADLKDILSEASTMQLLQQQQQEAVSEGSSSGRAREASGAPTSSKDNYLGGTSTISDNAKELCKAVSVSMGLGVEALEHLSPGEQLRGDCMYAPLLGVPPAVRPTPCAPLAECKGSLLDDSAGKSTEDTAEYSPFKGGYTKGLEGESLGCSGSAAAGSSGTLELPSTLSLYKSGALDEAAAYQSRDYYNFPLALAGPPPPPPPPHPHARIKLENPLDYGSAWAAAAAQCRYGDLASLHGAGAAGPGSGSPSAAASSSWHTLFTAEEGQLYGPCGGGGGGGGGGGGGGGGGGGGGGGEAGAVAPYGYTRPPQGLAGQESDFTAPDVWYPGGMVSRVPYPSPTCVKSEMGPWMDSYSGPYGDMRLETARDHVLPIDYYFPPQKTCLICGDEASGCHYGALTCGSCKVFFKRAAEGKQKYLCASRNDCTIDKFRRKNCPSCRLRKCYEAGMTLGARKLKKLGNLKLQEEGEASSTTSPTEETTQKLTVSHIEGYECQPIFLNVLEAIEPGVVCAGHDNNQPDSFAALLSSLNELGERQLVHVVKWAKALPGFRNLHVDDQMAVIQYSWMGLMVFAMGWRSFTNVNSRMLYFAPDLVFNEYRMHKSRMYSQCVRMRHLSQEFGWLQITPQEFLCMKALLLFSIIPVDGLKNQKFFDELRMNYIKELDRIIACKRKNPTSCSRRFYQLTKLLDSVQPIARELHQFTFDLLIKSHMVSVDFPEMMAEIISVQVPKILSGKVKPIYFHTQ

For `CN(CCO)CC(O)Cn1cnc2c1c(=O)n(C)c(=O)n2C` (stereo not given) (tested in a mixture with another compound), the Potency result in [1], in test [2], in test [3] and in [4] was “inactive” throughout.

With `CCCCCCCCCCCCCCCCOCCOCCOCCOCCOCCOCCOCCOCCOCCOCCOCCOCCOCCOCCOCCOCCOCCOCCOCCOCCO`, the Potency was 13.4 µM (active) in [1], 2.37 µM (active) in [2], 29.8 µM (active) in test [3] and 29.8 µM (active) in test [4].

For the compound `O=C1NCCN1c1ncc([N+](=O)[O-])s1`, the Potency result in test [1], in test [2], in test [3], in [5] and in [4] was “inactive” each time.

Take `CCC(Oc1ccccc1)C(=O)N[C@@H]1C(=O)N2[C@@H]1SC(C)(C)[C@@H]2C(=O)O` (stereo not given in full): the Potency result in test [1], in [2], in [3], in test [5] and in test [4] was “inactive” throughout.

Take `CN1[C@@H]2CC[C@H]1CC(OC(c1ccccc1)c1ccccc1)C2` (stereo not given in full): the Potency result in [1], in test [5] and in [4] was “inactive” throughout. In addition, the Potency was 5.31 µM (active) and 8.41 µM (active) and 4.22 µM (active) in [6]; 8.41 µM (active) and 23.7 µM (active) and 11.9 µM (active) in test [3].

On to `CC[C@H](C)CCCCC(=O)N[C@@H](CCN)C(=O)N[C@H](C(=O)N[C@@H](CCN)C(=O)N[C@H]1CCNC(=O)[C@@H]([C@H](C)O)NC(=O)[C@H](CCN)NC(=O)[C@H](CCN)NC(=O)[C@H](CC(C)C)NC(=O)[C@@H](CC(C)C)NC(=O)[C@H](CCN)NC1=O)[C@@H](C)O` (X2-[Dab]T[Dab][Dab][Dab][dL]L[Dab][Dab][dT]; lactam 4-C), for which the Potency result in [1], in [2] and in [4] was “inactive” each time.

With `CCCCC(=O)OCC(=O)[C@]1(O)Cc2c(O)c3c(c(O)c2[C@@H](O[C@H]2C[C@H](NC(=O)C(F)(F)F)[C@H](O)[C@H](C)O2)C1)C(=O)c1c(OC)cccc1C3=O`, the Potency result in test [1], in [5] and in [4] was “inactive” in each case. Further, the Potency in test [6] was 1.88 µM (active); in [3] it was 0.211 µM (active).

With `CC#CCC(C)[C@H](O)/C=C/[C@@H]1[C@H]2C/C(=C/CCCC(=O)O)C[C@H]2C[C@H]1O` (stereo not given in full), the Potency result in test [1], in [6], in test [3], in [5] and in test [4] was “inactive” each time.

In the case of `CCOC(=O)O[C@]1(C(=O)COC(=O)CC)CC[C@H]2[C@@H]3CCC4=CC(=O)C=C[C@]4(C)[C@H]3[C@@H](O)C[C@@]21C`, the Potency result in [1], in test [2], in test [4] and in test [9] was “inactive” throughout. In addition, the Potency is 2.04 µM (active) in [7] and 0.0507 µM (active) in test [8].

Regarding `CN1C(=O)CN2CCc3ccccc3C2c2cc(Cl)ccc21` (stereo not given), the Potency result in [1], in test [6], in [3], in test [5] and in test [4] was “inactive” each time.

Regarding `Cc1c(Cl)cccc1Nc1ncccc1C(=O)O`, the Potency result in [1], in test [6], in [3], in test [5] and in test [4] was “inactive” each time.

As to `CC(=O)N[C@@H]([C@@H](O)[C@H](O)[C@H](O)CO)[C@@H](O)CC(=O)C(=O)O`, the Potency entry in test [1], in test [6], in [3], in test [5] and in test [4] was “inactive” in each case.

For the compound `CCCCCCC(=O)O[C@H]1CC[C@H]2[C@@H]3CCc4cc(O)ccc4[C@H]3CC[C@]12C`, the Potency result in test [1], in test [6], in [3], in test [5] and in [4] was “inactive” in each case.

Regarding `CS(=O)(=O)Nc1cc2occ(NC=O)c(=O)c2cc1Oc1ccccc1`, the Potency entry in [1], in test [6], in test [3], in test [5], in [8] and in [4] was “inactive” in each case. Besides, the Potency entry in [9] is “inactive”.

As for `COc1ccc2c(=O)c(C)c(-c3ccccc3)oc2c1CN(C)C`, the Potency result in test [1], in test [6], in test [5], in [7], in test [10] and in test [8] was “inactive” throughout. Also, in test [9], the Potency entry was “inactive”. The Potency in test [3] was 18.8 µM (active).

In the case of `CNCC(O)c1ccc(OC(=O)C(C)(C)C)c(OC(=O)C(C)(C)C)c1` (stereo not given), the Potency entry in test [1], in [5] and in [4] was “inactive” throughout. Also, in test [2], the Potency is 12.7 µM (active).

For the compound `CC1(C)S[C@@H]2[C@H](NC(=O)[C@H](N)c3ccccc3)C(=O)N2[C@H]1C(=O)OCOC(=O)[C@@H]1N2C(=O)C[C@H]2S(=O)(=O)C1(C)C`, the Potency entry in test [1], in test [6], in test [3], in test [5] and in test [4] was “inactive” in each case.

Take `CCCCC(C)(O)C/C=C/[C@H]1[C@H](O)CC(=O)[C@@H]1CCCCCCC(=O)OC` (stereo not given in full): the Potency result in test [1], in [5] and in test [4] was “inactive” in each case. Besides, the Potency in test [6] is 1.68 µM (active); in test [3], 1.19 µM (active).

Turning to `CCCCCCCCCCCCCCCCCC[N+](C)(C)CCC[Si](OC)(OC)OC`, the Potency entry in test [1], in test [5] and in [4] was “inactive” each time. Besides, the figures for the Potency in [6] and in [3] were 18.8 µM (active) and 10.6 µM (active), respectively.

As for `Nc1c(Br)cc(Br)cc1CNC1CCC(O)CC1` (stereo not given), the Potency entry in test [1], in [2], in test [5], in test [7], in [4] and in [9] was “inactive” each time. The results for the Potency in test [10] and in test [8] were 4.77 µM (active) and 1.88 µM (active), respectively.

As to `CC1(C)C(\C=C/C=C\C=C/C=C2/N(CCCCS(=O)(=O)O)c3ccc4ccccc4c3C2(C)C)=[N+](CCCCS(=O)(=O)[O-])c2ccc3ccccc3c21`, the Potency result in test [1], in test [5], in test [7] and in [8] was “inactive” in each case. Moreover, the Potency is 26.6 µM (active) in test [6] and 29.8 µM (active) in test [3].
